Measured values reported in PubChem BioAssay (NCATS).
Records with an inconclusive call do not appear. Active and inactive are the calls of the source. Calls follow the shape of the dose curve; as a rule, active = well fitted cell-killing curve with a large enough effect; inconclusive = small, poorly fitted or top-dose-only effect; inactive = flat fitted curve, though single readings scatter.

Assay: Cell Viability - LYMP2-008 (AID 980);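 also: cells exposed to compound for 24 h at 37 °C; nearly all actives have a fitted effect of over 60% in size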
Conditions: LYMP2-008 lymphoblastoid cell viability, qHTS; series mostly up to 92.2 µM
Outline: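 Measured: ATP-dependent luminescence, proportional to viable cell number, in human lymphoblastoid cells treated 24 hr with compound in complete culture medium. Values are AC50s from Hill-equation modelling of qHTS titrations.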

Row | Structure (SMILES) | outcome
1 | CC(C)NC(C)C | inactive
2 | CCC(C)(C)c1ccc(O)cc1 | inactive
3 | CCCC(C)(COC(N)=O)COC(N)=O | inactive
4 | O=P1(N(CCCl)CCCl)NCCCO1 (stereo not drawn) | inactive
5 | COP(=S)(OC)Oc1ccc(SC)c(C)c1 | inactive
6 | COC(=O)C(c1ccccc1)C1CCCCN1 (stereo not drawn) | inactive
7 | CC(C)c1cccc(C(C)C)c1O | inactive
8 | Clc1ccc(C(c2ccc(Cl)cc2)C(Cl)(Cl)Cl)cc1 | inactive
9 | C[C@]1(O)CC[C@H]2[C@@H]3CCC4=CC(=O)CC[C@]4(C)[C@@]3(F)[C@@H](O)C[C@@]21C | inactive
10 | COc1cc(OC)c(OC)cc1C=O | inactive
11 | Nc1ccccc1 | inactive
12 | C[C@]12CCC(=O)C=C1CC[C@@H]1[C@@H]2CC[C@@]2(C)[C@H]1CC[C@]2(C)O | inactive
13 | CN1C[C@H](C(=O)N[C@]2(C)O[C@@]3(O)[C@@H]4CCCN4C(=O)[C@H](Cc4ccccc4)N3C2=O)C=C2c3cccc4[nH]cc(c34)C[C@H]21 | inactive
14 | Oc1ccc(Cl)cc1 | inactive
15 | C[C@]12CCC(=O)C=C1CC[C@@H]1[C@@H]2CC[C@]2(C)C(=O)CC[C@@H]12 | inactive
16 | NCCc1ccc(O)cc1 | inactive
17 | CCOC(=O)CC(SP(=S)(OC)OC)C(=O)OCC (stereo not drawn) | inactive
18 | Nc1ccccc1C(=O)O | inactive
